Screening results deposited in PubChem BioAssay by National Center for Advancing Translational Sciences (NCATS).
Rows were chosen to be rich in hits. Some 5.1% of all compounds tested hit in one or more screens of this group.
Tau fluor cs = counter-screen for tau fibril formation inhibitors. actives 0.93% (n = 280,000). Potency, µM (highest dose often 57.7 µM), for inactives: top-dose activity change, negative = decrease. tau K18 P301L Alexa594 fluorescence, heparin fibrillization; note: potency is the fitted concentration of half-maximal effect; nearly all actives have a fitted effect of over 55% in size
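Human tau K18 P301L (15 uM unlabeled, 0.24 uM Alexa 594-labeled) in 100 mM sodium acetate pH 7 with 20 uM heparin, 6 hr at 37 C. ThT 30 uM added, 1 hr ambient; Alexa 594 FP and total fluorescence read at 555/632 nm.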
Tau ThT inhib = inhibitors of human tau fibril formation, thioflavin T binding | P10636 | recombinant tau K18 P301L (four-repeat tau fragment), heparin-induced fibrillization, ThT fluorescence | Potency, µM (top dose mostly 57.4 µM), for the others: at the highest dose activity, negative = inhibition, usual class: inhibitors | actives 2.1% (n = 270,000) | AID 1460; note: potency is the fitted concentration of half-maximal effect; nearly all actives have a fitted effect of over 55% in size
Target sequence (P10636 561-689 P618L limits assumed): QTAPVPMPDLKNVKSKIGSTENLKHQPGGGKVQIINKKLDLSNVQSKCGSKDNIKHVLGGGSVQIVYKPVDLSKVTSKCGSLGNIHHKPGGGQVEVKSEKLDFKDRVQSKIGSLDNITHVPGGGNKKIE
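Tau K18 P301L fragment (15 uM unlabeled plus 0.24 uM Alexa 594-labeled) in 100 mM sodium acetate pH 7 with compound, fibrillization induced by 20 uM heparin for 6 hr at 37 C. Thioflavin T (30 uM) added, fluorescence read after 1 hr (ex 450, em 510 nm).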
NPSR antag = neuropeptide S receptor (human) antagonism, cAMP. Q6W5P4. CHO-NPSR cells, cAMP TR-FRET, antagonist mode. Potency, µM (highest dose often 38.3 µM), for inactives: at the highest dose activity change, negative = inhibition, actives largely listed as inhibitors. actives 1% (n = 220,000). AID 1461; note: potency is the fitted concentration of half-maximal effect; nearly all actives have a fitted effect of over 50% in size
Target sequence (Q6W5P4 whole entry, looked up): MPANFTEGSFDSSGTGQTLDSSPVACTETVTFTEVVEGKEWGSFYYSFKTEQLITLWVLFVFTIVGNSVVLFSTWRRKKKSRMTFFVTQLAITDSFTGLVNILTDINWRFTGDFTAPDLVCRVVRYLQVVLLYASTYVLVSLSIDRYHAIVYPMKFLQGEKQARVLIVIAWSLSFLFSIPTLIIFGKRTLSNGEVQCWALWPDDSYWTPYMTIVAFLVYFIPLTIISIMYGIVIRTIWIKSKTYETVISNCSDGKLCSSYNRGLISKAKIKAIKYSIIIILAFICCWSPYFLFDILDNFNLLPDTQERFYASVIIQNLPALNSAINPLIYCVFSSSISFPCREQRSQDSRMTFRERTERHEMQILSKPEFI
Tau fibril FP = blocks human tau fibril formation measured by polarization | K18 P301L tau heparin fibrillization, Alexa594 FP, 6 h | Potency, µM (top dose mostly 57.7 µM), for the others: at the top dose activity, negative = inhibition, hits mostly inhibitors | P10636 | actives 0.39% (n = 280,000); note: potency is the fitted concentration of half-maximal effect; nearly all actives have a fitted effect of over 55% in size
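Human tau K18 […] P301L fragment, 15 uM unlabeled plus 0.24 uM Alexa 594-labeled tau (final), with compound and 20 uM heparin in 100 mM sodium acetate pH 7; 6 hr at 37 C, then Alexa 594 FP read.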
JMJD2E inh = inhibitors of human JMJD2E histone demethylase | actives 1.6% (n = 230,000) | Potency, µM (top dose mostly 57.1 µM), for inactives: at the top dose activity change, negative = inhibition, usual class: inhibitors | JMJD2E catalytic domain, FDH-coupled NADH fluorescence (FDH is formaldehyde dehydrogenase) | B2RXH2 | AID 2147; active = well fitted inhibition curve with a large enough effect, not every such curve was filed as active; inconclusive = small, poorly fitted or top-dose-only effect, or another doubt; inactive = no such curve, though single readings can be large or run the other way;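 note: potency is the fitted concentration of half-maximal effect; 0% = wells with enzyme and -100% = buffer wells without enzyme; nearly all actives have a fitted effect of over 50% in size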
PNC assembly inh = perinucleolar compartment assembly inhibition; PC3M PTB-GFP, PNC prevalence imaging, 16 h; stronger effect = lower value; activity change (PNC), negative = inhibition, % at 10 µM; actives 3.1% (n = 140,000); AID 2417;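 active = readout at or below -70, meaning at least 70% loss of cells showing the perinucleolar compartment, a nuclear body marking cancer cells; inconclusive = readout between -30 and a set limit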;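 note: plate controls were DMSO wells for no effect and camptothecin positive control wells for full effect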
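Read-out is percentage of cells bearing a perinucleolar compartment, from automated 20x imaging of fixed, Hoechst-stained PC3M PTB-GFP cells. Cells were seeded 4 h, then exposed 16 h to compound (23 nl of library stock) in duplicate plates.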
The depositor's hits bear a star; ? = inconclusive; . = no result shown; ! = not confirmed by another sample; [ ] = another dose, or the depositor's remark. Unless noted, calls come from the whole dose curve; as a rule, active = well fitted curve in the direction sought with a large enough effect; inconclusive = small, poorly fitted or top-dose-only effect, or another doubt; inactive = no such curve, though single readings can be large; an effect the other way counts as inactive or inconclusive. Unless noted, % is set by controls: 0 for no effect and ±100 for the full control effect.

SMILES | Tau fluor cs | Tau ThT inhib | NPSR antag | Tau fibril FP | JMJD2E inh | PNC assembly inh
O=C(N/N=C/c1c[nH]c2ccccc12)c1cc(-c2cccc3ccccc23)n[nH]1 | 10µM*[quencher] | ? | -44.3% | 3.5% | ? | -5.2
CC(=O)N[C@@H](C(=O)O)C(C)(C)SN=O | -19.8% | 28.2µM* | . | ? | -16.2% | .
CCN(CC)CCOC(=O)c1ccc(NC(=O)c2cn(-c3ccccc3)nc2-c2cccs2)cc1 | 8.91µM*[quencher] | -2.4% | -35.3% | 11.2µM* | ? | .
O=C(Cn1cc2c(n1)CCCCC2)N1CCCCC1 | -4.1% | 1.4% | -2.4% | -5.2% | 1.6% | -119.3*
CCOC(=O)c1ccc(NC(=O)c2ccc3c(c2)CCN3S(=O)(=O)c2ccc(Cl)cc2)cc1 | ? | 18.2% | . | ? | . | .
COc1ccc(/C=N\Nc2ccc([N+](=O)[O-])cc2)c(C(=O)O)c1OC | -18.0% | 12.6µM* | 10.5% | 5.9% | -5.8% | .
O=C(COC(=O)c1cc(-c2cccs2)nc2ccccc12)NCc1ccco1 | -25.8% | 15.8µM* | -20.5%[46.1 µM] | 20µM* | ? | ?
Cc1cc(C)c(C#N)c(Cl)n1 | -1.2% | 1.9% | 21.2% | -3.2% | 1.8% | 18.5
CCOC(=O)Cc1nnc(NC(=O)C(CC)Sc2nncn2C)s1 (stereo not given) | -1.5% | -7.6% | -4.1%[46.1 µM] | 1.0% | -5.2% | -85.3*
Cn1cccc1/C=C1\Cc2ccccc2C1=O | -6.8% | ? | -13.4% | 4.7% | -6.9% | .
CC(=O)Oc1cc2cccc(OC(C)=O)c(=O)c2c(OC(C)=O)c1OC(C)=O | 8.91µM*[quencher] | 3.55µM* | -3.9% | 15.8µM* | 11.2µM* | .
FC(F)(F)c1cccc(NC(=S)Nc2cccc(NC(=S)Nc3cccc(C(F)(F)F)c3)n2)c1 | 12.6µM*[quencher] | -3.1% | ? | 20µM* | ? | .
CN(C)S(=O)(=O)N(CC(=O)NCCSCc1cccc(Cl)c1)c1ccccc1 | -9.7% | -8.7% | . | 8.9% | . | .
COc1ccc(C)cc1NS(=O)(=O)c1ccc2c(c1)[C@H]1C=CC[C@H]1[C@@H](c1cccc(Cl)c1)N2 | ? | ? | . | 10.2% | . | .
O=C1/C(=C/c2ccc([N+](=O)[O-])cc2)C=C(c2ccccc2)N1c1ccc(O)cc1 | 11.2µM*[quencher] | 5.62µM* | 12.6µM* | -4.6% | -6.7% | ?
COc1cccc(NC(=O)CSc2nc3ccc(NC(=O)c4ccco4)cc3s2)c1 | 15.8µM*[quencher] | 8.9% | . | ? | . | .
Oc1ccccc1C1Nc2cccc3cccc(c23)N1 | 11.2% | 7.0% | -5.0%[46.1 µM] | 6.3% | 3.3% | 59.5
C/C(=N\OCC(=O)N/N=C/c1ccccc1O)c1cccs1 | ? | ? | -13.0%[46.1 µM] | -3.5% | 22.4µM* | 0.6
Oc1ccc(N=Nc2nc(-c3ccccc3)c(-c3ccccc3)[nH]2)cc1 | 11.2µM*[quencher] | 4.47µM* | ? | ? | -6.6% | -14.5
CCOC(=O)N1CCN(C(=O)c2cc3c(=O)[nH]c4ccccc4c3s2)CC1 | -3.5% | ? | 15.7% | -3.9% | ? | -118.9*
CCOC(=O)C1=C(Cc2ccc(OC)cc2)C(=O)c2ccccc2C1=O | ? | 8.91µM* | ? | 12.6µM* | ? | -20.6
CC(=C1C(=O)c2ccccc2C1=O)N1CCN(Cc2ccccc2)CC1 | -25.7% | ? | -11.6%[46.1 µM] | -5.8% | -1.6% | ?
CC(C)CCn1c(=O)c2sccc2n2c(CCCC(=O)Nc3ccc(F)c(Cl)c3)nnc12 | ? | ? | . | -11.1% | . | .
O=C(CCC1N=C2c3ccccc3N=C(SCc3ccccc3F)N2C1=O)NCc1ccc(F)cc1 (stereo not given) | 21.5% | 8.1% | . | -1.7% | . | .
CCCn1c(/C=C/c2ccco2)nc2ccccc21 | 7.8% | 6.3% | -0.6%[46.1 µM] | 5.7% | -3.6% | ?
CCOc1ccc(C2N(c3ccc(OC)cc3)C(=O)C3CCCN32)cc1OC (stereo not given) | 0.3% | -4.3% | -7.1%[46.1 µM] | -0.5% | 3.5% | 28.0
CCNC(=S)N1CCN(c2cccc(C(F)(F)F)c2)CC1 | -14.9% | -15.3% | 3.9% | -0.6% | -8.7% | 52.7
